This note sets out measurements from PubChem BioAssay (Tox21).

Values joined by “and” are separate entries in the source; they are usually repeats but may differ in a detail not shown here. Equal entries are not always repeated. The source holds several records for some structures; these can differ, active in one and inactive in another. Active and inactive are the calls of the source. Unless noted, calls follow the shape of the dose curve; as a rule, active = well fitted curve in the direction sought with a large enough effect in the repeat runs; inconclusive = weak or mixed curves; inactive = no such curve, though single readings can be large; an effect the other way counts as inactive or inconclusive.

The target in test [1] is Estrogen receptor (Homo sapiens) (UniProt P03372). Kind of test: qHTS assay to identify small molecule antagonists of the estrogen receptor alpha (ER-alpha) signaling pathway (AID 743069; active = well fitted curve in the direction sought with a large enough effect in the signal ratio in the repeat runs, not every such curve was filed as active; inconclusive = weak or mixed curves, or effect the other way; inactive = no such curve, though single readings can be large or run the other way; the % refers to the signal ratio). Particulars: HEK293 ER-alpha-UAS-bla, beta-lactamase ratio, antagonist mode; series mostly up to 69.4 µM. The procedure, abridged:
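Beta-lactamase FRET fluorescence is read after 2 hr at room temperature with LiveBLAzer B/G substrate. Before that, ER-alpha-bla HEK293 cells sit 4 hr after plating, then receive compound plus 17beta-estradiol and incubate 18 hr at 37C.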

Test [2] in a line: qHTS assay to identify small molecule antagonists of the estrogen receptor alpha (ER-alpha) signaling pathway - cell viability counter screen (AID 743074; calls by dose curve;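 also: HEK293 cells carrying ER-alpha-UAS-bla reporter stimulated with 17beta-estradiol; nearly all actives have a fitted effect of over 45% in size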). Particulars: ERalpha-bla HEK293 viability, CellTiter-Glo luminescence, 18 h; series mostly up to 69.4 µM.
The target in test [3] is Estrogen receptor (Homo sapiens) (UniProt P03372). Kind of test: qHTS assay to identify small molecule agonists of the estrogen receptor alpha (ER-alpha) signaling pathway (AID 743075; calls by dose curve;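 also: HEK293 GripTite cells with ER-alpha and UAS-driven beta-lactamase reporter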; also: potency is read from the fitted curve at half-maximal effect). The conditions noted are these: HEK293 ER-alpha-UAS-bla, beta-lactamase FRET ratio, 18 h; series mostly up to 70.1 µM.
Test [4] has the same target. The test is described as follows: qHTS assay to identify small molecule agonists of the estrogen receptor alpha (ER-alpha) signaling pathway using the BG1 cell line (AID 743079). Also: nearly all actives have a fitted effect of over 20% in size. Also: potency is read from the fitted curve at half-maximal effect. The conditions noted are these: BG1Luc4E2 cells, ERE-luciferase agonist, 22 h; series mostly up to 70.3 µM.
A short description of test [5]: qHTS assay to identify small molecule antagonists of the estrogen receptor alpha (ER-alpha) signaling pathway using the BG1 cell line (AID 743080; calls by dose curve;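 also: BG1 cells stimulated with 17beta-estradiol alongside compound; nearly all actives have a fitted effect of over 25% in size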). Particulars: BG1Luc4E2 ERE-luciferase antagonist mode, luminescence; series mostly up to 70.3 µM. The procedure, abridged: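 BG1-Luc-4E2 cells (endogenous full-length ER-alpha, stable 4×ERE-luciferase) were starved 5 days in phenol-red-free medium with 10% charcoal-stripped FBS, plated 24 h, then given compound plus 17beta-estradiol for 21.5 h at 37 C; ONE-Glo luminescence read after 30 min.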
In general terms: qHTS replaces the single test concentration by a dilution series.

A short description of test [6]: qHTS assay to identify small molecule antagonists of the estrogen receptor alpha (ER-alpha) signaling pathway using the BG1 cell line - cell viability counter screen (AID 743081).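 Also: compound given together with 17beta-estradiol as the ER stimulus; nearly all actives have a fitted effect of over 45% in size.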 Also: potency is read from the fitted curve at half-maximal effect. Particulars: BG1Luc4E2 viability, CellTiter-Fluor, 22 h; series mostly up to 70.3 µM.
The target of test [7] is Aromatase (Homo sapiens) (UniProt P11511). The test is described as follows: qHTS assay to identify aromatase inhibitors (AID 743083). Also: nearly all actives have a fitted effect of over 55% in size. Particulars: MCF-7 aro ERE, testosterone-driven ERE luciferase, 24 h; series mostly up to 70.3 µM.
Test [8] in a line: qHTS assay to identify aromatase inhibitors - cell viability counter screen (AID 743084).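 Also: cells stimulated with testosterone during compound exposure; nearly all actives have a fitted effect of over 55% in size.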 Also: potency is read from the fitted curve at half-maximal effect. The conditions noted are these: MCF-7 aro ERE viability, CellTiter-Fluor, 24 h; series mostly up to 70.3 µM.
The target in test [9] is Aryl hydrocarbon receptor (Homo sapiens) (UniProt P35869). The test is described as follows: qHTS assay to identify small molecule that activate the aryl hydrocarbon receptor (AhR) signaling pathway (AID 743085). Also: nearly all actives have a fitted effect of over 15% in size. Also: potency is read from the fitted curve at half-maximal effect.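 As to activation: HG2L7.5c1 human HepG2 liver cells with stably integrated DRE-driven firefly reporter.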 Particulars: HepG2 AhR-luc (HG2L7.5c1), luciferase, 24 h; series mostly up to 70.3 µM. The procedure, abridged:
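24 h compound exposure, 37C, HepG2-derived HG2L7.5c1 cells with DRE-responsive luciferase. Readouts: fluorescence viability, then luminescence at room temperature after 30 min.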

Test [10] can be described thus: qHTS assay to identify small molecule that activate the aryl hydrocarbon receptor (AhR) signaling pathway - cell viability counter screen (AID 743086).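 Also: HepG2 liver cells carrying the AhR DRE luciferase reporter; nearly all actives have a fitted effect of over 45% in size.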 Particulars: HepG2-AhR-luc viability, CellTiter-Fluor, 24 h; series mostly up to 70.3 µM. The procedure, abridged: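 HepG2-AhR-luc (HG2L7.5c1) cells, 4000/well, treated 24 h at 37 C with compound; viability measured as CellTiter-Fluor fluorescence after 30 min in the same wells as the luciferase read.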

Test [11] deals with Peroxisome proliferator-activated receptor gamma (Homo sapiens) (UniProt P37231). Kind of test: qHTS assay to identify small molecule agonists of the peroxisome proliferator-activated receptor gamma (PPARg) signaling pathway (AID 743094; active = well fitted activation curve with a large enough effect in the signal ratio in the repeat runs, not every such curve was filed as active; inconclusive = weak or mixed curves, or effect the other way; inactive = no such curve, though single readings can be large or run the other way; the % refers to the signal ratio). The conditions noted are these: HEK293H PPARg-UAS-bla, beta-lactamase FRET ratio, 17 h; series mostly up to 57 µM. The procedure, abridged:
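Agonist activity was taken from a beta-lactamase reporter (FRET substrate, 1 h at room temperature) in HEK293H cells carrying a PPARg UAS-bla construct. Compounds in DMSO were incubated 17 h at 37C after a 5 h cell pre-incubation.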

The target is the same in test [12]. The test is described as follows: qHTS assay to identify small molecule antagonists of the peroxisome proliferator-activated receptor gamma (PPARg) signaling pathway (AID 743191; calls by dose curve; also: nearly all actives have a fitted effect of over 30% in size). The conditions noted are these: HEK293H PPARg-UAS-bla, beta-lactamase ratio, antagonist, 17 h; series mostly up to 62.6 µM. The procedure, abridged:
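GeneBLAzer PPARg UAS-bla HEK293H cells, 5 h post-plating, exposed to compounds 17 h at 37C. LiveBLAzer B/G FRET substrate added for 1 h at room temperature; beta-lactamase reporter read by fluorescence intensity.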

Test [13] is described as follows: qHTS assay to identify small molecule antagonists of the peroxisome proliferator-activated receptor gamma (PPARg) signaling pathway - cell viability counter screen (AID 743194). Also: nearly all actives have a fitted effect of over 55% in size. The conditions noted are these: PPARg-bla HEK293H viability, CellTiter-Glo luminescence, 17 h, co-treated with 50 nM rosiglitazone; series mostly up to 62.6 µM. The procedure, abridged: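 Cytotoxicity counter screen in PPARg-bla HEK293H cells, same wells as reporter assay. Compounds plus 50 nM rosiglitazone (final) for 17 h at 37 C, then viability read by CellTiter-Glo luminescence.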

A short description of test [14]: qHTS assay for small molecule agonists of the antioxidant response element (ARE) signaling pathway (AID 743202; active = well fitted activation curve with a large enough effect in the signal ratio in the repeat runs, not every such curve was filed as active; inconclusive = weak or mixed curves, or effect the other way; inactive = no such curve, though single readings can be large or run the other way; the % refers to the signal ratio; also: potency is read from the fitted curve at half-maximal effect). The conditions noted are these: HepG2 ARE-bla reporter, beta-lactamase FRET, 16 h; series mostly up to 73.3 µM. The procedure, abridged: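 HepG2 ARE-bla reporter line, 2,000 cells/well; 5 h preincubation 37 C/5% CO2; compound (DMSO) 16 h 37 C; B/G FRET substrate 2 h RT; fluorescence intensity.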

Test [15] can be described thus: qHTS assay for small molecule activators of the heat shock response signaling pathway - cell viability counter screen (AID 743209). Also: nearly all actives have a fitted effect of over 50% in size. Particulars: HSE-bla HeLa viability, CellTiter-Glo luminescence, 5 h; series mostly up to 62.6 µM. The procedure, abridged: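 Cytotoxicity counter screen run in the same wells as the heat-shock bla reporter assay: HeLa HSE-bla cells, 5 h compound exposure at 37 C, viability read by CellTiter-Glo luminescence.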

The nature of test [16]: qHTS assay for small molecule activators of the heat shock response signaling pathway (AID 743210; active = well fitted activation curve with a large enough effect in the signal ratio in the repeat runs, with a control signal flat, not every such curve was filed as active; inconclusive = weak or mixed curves; the % refers to the signal ratio). The conditions noted are these: HeLa HSE-bla reporter, beta-lactamase ratio, 5 h; series mostly up to 62.6 µM. The procedure, abridged: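 Beta-lactamase reporter read-out: FRET substrate fluorescence after 2.5 h at RT, following 5 h compound treatment at 37 C of HeLa cells carrying HSE-driven bla reporter; quantitative HTS format.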

The nature of test [17]: qHTS assay to identify small molecule agonists of the peroxisome proliferator-activated receptor delta (PPARd) signaling pathway - cell viability counter screen (AID 743211). Also: nearly all actives have a fitted effect of over 55% in size. The conditions noted are these: PPARd-bla HEK293H viability, CellTiter-Glo luminescence, 17 h; series mostly up to 62.6 µM. The procedure, abridged: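 Luminescent ATP viability assay (CellTiter-Glo, 30 min RT) in UAS-bla HEK293H cells carrying the PPAR delta reporter construct, 3000 cells/well, after a 17 h compound treatment at 37 C.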

The nature of test [18]: qHTS assay for small molecule agonists of the antioxidant response element (ARE) signaling pathway - cell viability counter screen (AID 743203; calls by dose curve; also: nearly all actives have a fitted effect of over 55% in size; also: potency is read from the fitted curve at half-maximal effect). The conditions noted are these: ARE-bla HepG2 viability, CellTiter-Glo luminescence, 16 h; series mostly up to 73.3 µM. The procedure, abridged: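 Viability counter screen: CellTiter-Glo luminescence, read after 30 min at room temperature, in ARE-bla HepG2 wells. Compound exposure lasted 16 h at 37C/5% CO2, following a 5 h pre-incubation of the cells after plating.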

For test [19], the system named is thyroid hormone receptor (rat, GH3 cells). Kind of test: qHTS assay to identify small molecule agonists of the thyroid receptor (TR) signaling pathway (AID 743066; calls by dose curve). Particulars: GH3.TRE-Luc cells, TR agonist luciferase, 24 h; series mostly up to 83.9 µM.
A short description of test [20]: qHTS assay to identify small molecule antagonists of the thyroid receptor (TR) signaling pathway (AID 743065). The conditions noted are these: GH3.TRE-Luc, T3-stimulated luciferase inhibition, 23.5 h; series mostly up to 70.3 µM. The procedure, abridged: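 GH3.TRE-Luc rat pituitary cells (two TREs driving luciferase) were dosed with compound, then stimulated with 1 nM T3 (final) for 23.5 h at 37 C. ONE-Glo luminescence was the read-out, with CellTiter-Fluor fluorescence as the cytotoxicity counter-screen.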

Aryl hydrocarbon receptor (Homo sapiens), sequence (P35869 whole entry, looked up): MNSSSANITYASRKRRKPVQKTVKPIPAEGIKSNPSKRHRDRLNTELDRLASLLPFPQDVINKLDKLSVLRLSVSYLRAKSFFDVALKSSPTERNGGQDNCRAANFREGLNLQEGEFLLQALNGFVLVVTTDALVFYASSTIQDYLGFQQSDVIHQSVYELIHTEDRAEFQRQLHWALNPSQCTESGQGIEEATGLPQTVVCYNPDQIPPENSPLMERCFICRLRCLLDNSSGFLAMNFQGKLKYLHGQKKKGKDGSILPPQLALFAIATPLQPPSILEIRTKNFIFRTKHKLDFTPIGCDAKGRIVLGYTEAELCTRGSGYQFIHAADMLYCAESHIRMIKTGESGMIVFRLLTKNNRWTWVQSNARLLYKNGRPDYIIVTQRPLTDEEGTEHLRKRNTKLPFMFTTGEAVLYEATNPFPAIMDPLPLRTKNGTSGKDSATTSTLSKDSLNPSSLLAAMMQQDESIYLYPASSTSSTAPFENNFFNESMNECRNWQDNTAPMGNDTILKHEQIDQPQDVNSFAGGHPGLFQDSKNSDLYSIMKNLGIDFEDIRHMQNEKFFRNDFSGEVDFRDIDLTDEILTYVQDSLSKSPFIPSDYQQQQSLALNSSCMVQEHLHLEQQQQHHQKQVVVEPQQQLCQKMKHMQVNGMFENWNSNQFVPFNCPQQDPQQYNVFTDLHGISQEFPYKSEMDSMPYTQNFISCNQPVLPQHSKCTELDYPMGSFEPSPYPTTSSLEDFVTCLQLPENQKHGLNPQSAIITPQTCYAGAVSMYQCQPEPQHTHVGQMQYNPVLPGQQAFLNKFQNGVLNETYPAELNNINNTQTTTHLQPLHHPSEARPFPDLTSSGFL
Aromatase (Homo sapiens), sequence (P11511 whole entry, looked up): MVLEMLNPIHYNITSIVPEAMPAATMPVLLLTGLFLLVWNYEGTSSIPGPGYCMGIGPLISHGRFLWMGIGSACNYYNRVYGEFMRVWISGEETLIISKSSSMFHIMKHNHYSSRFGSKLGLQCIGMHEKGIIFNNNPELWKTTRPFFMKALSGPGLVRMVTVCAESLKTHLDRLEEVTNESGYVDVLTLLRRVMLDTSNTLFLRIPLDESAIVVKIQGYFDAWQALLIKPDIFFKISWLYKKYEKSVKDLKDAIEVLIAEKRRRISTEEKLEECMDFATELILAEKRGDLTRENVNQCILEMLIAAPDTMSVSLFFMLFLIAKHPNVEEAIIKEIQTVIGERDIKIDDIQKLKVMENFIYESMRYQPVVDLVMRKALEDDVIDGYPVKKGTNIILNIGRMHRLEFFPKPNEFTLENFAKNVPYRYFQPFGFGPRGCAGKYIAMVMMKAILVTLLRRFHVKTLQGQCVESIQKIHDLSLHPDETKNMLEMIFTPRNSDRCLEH
Peroxisome proliferator-activated receptor gamma (Homo sapiens), sequence (P37231 whole entry, looked up): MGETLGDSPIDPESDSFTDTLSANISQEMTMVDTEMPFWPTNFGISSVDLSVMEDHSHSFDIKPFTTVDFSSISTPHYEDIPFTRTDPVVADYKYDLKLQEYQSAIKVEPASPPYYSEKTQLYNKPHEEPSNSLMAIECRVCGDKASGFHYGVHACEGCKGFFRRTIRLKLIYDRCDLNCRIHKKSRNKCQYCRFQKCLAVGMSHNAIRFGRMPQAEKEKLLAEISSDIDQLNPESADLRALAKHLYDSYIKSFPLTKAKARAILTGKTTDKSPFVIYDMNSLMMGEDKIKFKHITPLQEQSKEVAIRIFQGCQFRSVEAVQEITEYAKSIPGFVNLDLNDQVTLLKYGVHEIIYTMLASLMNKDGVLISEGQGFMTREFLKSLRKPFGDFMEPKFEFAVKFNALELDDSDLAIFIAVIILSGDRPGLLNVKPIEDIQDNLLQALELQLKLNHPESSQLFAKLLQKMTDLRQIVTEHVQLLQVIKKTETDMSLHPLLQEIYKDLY
Estrogen receptor (Homo sapiens), sequence (P03372 whole entry, looked up): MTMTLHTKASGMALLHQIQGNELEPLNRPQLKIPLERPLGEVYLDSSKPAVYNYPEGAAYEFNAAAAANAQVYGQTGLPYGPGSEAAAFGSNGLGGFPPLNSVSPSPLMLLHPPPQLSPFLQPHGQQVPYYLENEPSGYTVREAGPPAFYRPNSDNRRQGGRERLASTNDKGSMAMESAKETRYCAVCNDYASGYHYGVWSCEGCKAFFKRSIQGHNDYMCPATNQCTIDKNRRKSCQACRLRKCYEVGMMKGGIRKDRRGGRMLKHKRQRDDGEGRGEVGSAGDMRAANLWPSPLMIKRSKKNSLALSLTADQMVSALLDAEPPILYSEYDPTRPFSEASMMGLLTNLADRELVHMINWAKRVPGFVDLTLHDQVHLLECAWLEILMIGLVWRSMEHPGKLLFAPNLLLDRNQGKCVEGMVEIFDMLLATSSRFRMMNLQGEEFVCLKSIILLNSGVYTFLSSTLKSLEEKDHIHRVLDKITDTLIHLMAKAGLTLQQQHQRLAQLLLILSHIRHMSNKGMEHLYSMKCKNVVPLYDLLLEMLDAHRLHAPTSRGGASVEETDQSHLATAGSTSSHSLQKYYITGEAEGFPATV

For `C=CN1CCCC1=O`, the Potency entry in test [1], in [2], in test [3], in test [4], in test [5] and in [6] was “inactive” each time. In addition, the Potency result in [7], in test [8], in [9], in [10], in test [12] and in test [13] was “inactive” throughout. For the same molecule, the Potency result in test [14], in test [15] and in [17] was “inactive” each time. Further, the result in test [11] and in test [16] was inactive.
As to `NCCN`, the Potency entry in test [1], in test [2], in test [5], in [6], in test [7] and in [8] was “inactive” in each case. In addition, the Potency entry in [9], in [10], in test [13], in test [14] and in [15] was “inactive” throughout. Moreover, the Potency is 213 nM [inconclusive] (active) and inactive in [3]; 37.6 nM (active) and inactive in [4]. Besides, the outcome in test [16] was inactive.
In the case of `C=C[C@H]1CN2CC[C@H]1C[C@H]2[C@H](O)c1ccnc2ccc(OC)cc12`, the Potency entry in test [2], in [6], in test [7], in [8], in test [10] and in test [13] was “inactive” each time. Further, the Potency result in test [18], in test [15] and in test [17] was “inactive” throughout.
For the molecule `CC(=O)[C@H]1CC[C@H]2[C@@H]3CC=C4C[C@@H](O)CC[C@]4(C)[C@H]3CC[C@]12C`, the Potency result in test [19], in test [1], in test [2], in test [5], in test [6] and in test [7] was “inactive” throughout. Also, the Potency entry in test [8], in [9], in test [10], in [13], in test [18] and in test [15] was “inactive” throughout. The Potency entry in [17] is “inactive”. The Potency in test [3] was 952 nM [inconclusive] (active) and 3.46 µM [inconclusive] (active); in test [4] it was 596 nM (active) and 5.44 µM (active); in test [14] it was 12.2 µM (active). The result in test [11] and in test [16] was inactive.
Take `CCC(=O)O[C@H]1[C@H](O[C@@H]2[C@@H](C)[C@H](O[C@H]3C[C@@](C)(OC)[C@@H](O)[C@H](C)O3)[C@@H](C)C(=O)O[C@H](CC)[C@@](C)(O)[C@H](O)[C@@H](C)C(=O)[C@H](C)C[C@@]2(C)O)O[C@H](C)C[C@@H]1N(C)C`: the Potency in test [20] is 11.9 µM (active) and 36.1 µM (active); in [6], 26.6 µM (active) and 32.2 µM (active); in test [8], 18.1 µM (active); in test [18] it was 40.5 µM (active) and inactive. The Potency result in test [19], in test [2], in [7], in [9], in test [13] and in [14] was “inactive” throughout. For the same molecule, the Potency entry in test [15] and in test [17] was “inactive” throughout. In addition, the result in test [11] and in test [16] was inactive.
Regarding `NC[C@H](O)c1ccc(O)c(O)c1`, the Potency result in test [2], in test [6], in test [7], in test [8], in test [9] and in test [10] was “inactive” each time. The Potency result in test [12], in [13], in [15] and in test [17] was “inactive” throughout. Besides, the result in test [11] and in test [16] was inactive.
As to `COc1ccc(-c2coc3cc(O)cc(O)c3c2=O)cc1`, the Potency in test [20] was 61.1 µM (active); in [3], 6.97 µM [inconclusive] (active) and 13.8 µM [activator] (active); in test [4], 436 nM (active) and 864 nM (active); in test [9], 9.77 µM (active) and 9.69 µM (active). Further, the Potency result in [19], in test [6], in test [7], in [10], in test [12] and in test [13] was “inactive” throughout. Further, the Potency result in test [18] and in [15] was “inactive” in each case. Besides, in test [16], the result was inactive.
`CC(C)(Oc1ccc(Cl)cc1)C(=O)O`: the Potency entry in test [2], in test [6], in [7], in [8], in test [9] and in [10] was “inactive” each time. Further, the Potency entry in [12], in test [13], in [14], in [18], in test [15] and in [17] was “inactive” throughout. The outcome in test [11] and in [16] was inactive.
